This passage reports AC50 and outcome results from PubChem BioAssay (EPA / NIEHS).

SMILES strings stand for the structures. Values joined by “and” are separate entries in the source; they are usually repeats but may differ in a detail not shown here. Equal values may be shown once. Results filed as inconclusive are left out. Active and inactive are the calls of the source. The calls were made as follows: active = hit-call score of the fitted dose curve at least 0.9, where 1 is the maximum; inconclusive = response in the unintended direction; inactive = score below 0.9.

The first experiment concerns turtle Estrogen Receptor (ESR1), gene 101933533. Briefly: ATG_trERa_XSP1: Attagene TRANS-FACTORIAL Multi-Species (XSP1) HepG2 Assay for turtle Estrogen Receptor (ESR1) (AID 2283781). The method in brief: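 Activity was taken as gain of reporter transcript over DMSO controls. HepG2 cells carrying GAL4-UAS-driven reporters were exposed for 24 h before RNA was extracted and reporter sequences were measured by fluorescence after capillary separation.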
By AC50 is commonly meant the concentration at which the activity in the assay is half-maximal. Take `CC(C)(C)c1cc(O)ccc1O`: the AC50 is 8.26 µM (active).
For `C[C@]12CCC(=O)C[C@@H]1CC[C@@H]1[C@@H]2CC[C@]2(C)[C@@H](O)CC[C@@H]12`, the compound was classed as inactive.
On to `O=C1C2(Cl)C3(Cl)C4(Cl)C(Cl)(Cl)C5(Cl)C3(Cl)C1(Cl)C5(Cl)C24Cl` (stereo unspecified), for which the AC50 was 0.383 µM (active).
Consider `CC12CC1(C)C(=O)N(c1cc(Cl)cc(Cl)c1)C2=O` (stereo unspecified), for which the AC50 is 30.9 µM (active).
Turning to `CC1(C)CCC(Cc2ccc(Cl)cc2)C1(O)Cn1cncn1` (stereo unspecified), the call was inactive.
As to `CC(C)(C)CC(C)(C)c1ccc(O)cc1`, the AC50 is 2.15 µM (active).

System in the next experiment: not listed separately
Briefly: ACEA_ER_AUC_viability: ACEA Biosciences xCELLigence Real-Time Cell Analysis on Estrogen Receptor Agonism for Viability (AID 2283782).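 Also: continuous compound exposure with impedance area under curve over 80 h; hit means loss of impedance signal meaning reduced cell growth or viability.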 The method in brief: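 T-47D; phenol red-free RPMI1640 + 10% CS-FBS; 8 conc., 1:4 serial, max 100 uM final, ≤0.5% DMSO; n = 2; continuous exposure; impedance monitored to 80 h post-dose; AUC vs DMSO.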
As to `CC(C)(C)c1cc(O)ccc1O`, the concentration at half-maximal activity (AC50) is 9.53 µM (active).
Consider `CCCCP(CCCC)CCCC`, for which the AC50 was 27.9 µM (active).
Turning to `OCC(O)CCl` (stereo unspecified), the compound was called inactive.
For `O=P(O)(O)c1ccccc1`, the outcome was inactive.
`ClCCBr`: the compound was called inactive.
Consider `COP(=S)(OC)Oc1cc(Cl)c(Cl)cc1Cl`, for which the concentration at half-maximal activity (AC50) is 88 µM (active).
As to `ClC1=C(Cl)[C@]2(Cl)[C@H]3[C@H]([C@H]4C=C[C@H]3C4)[C@@]1(Cl)C2(Cl)Cl`, the AC50 is 83.2 µM (active).
As to `COP(=S)(OC)Oc1cc(Cl)c(Br)cc1Cl`, the AC50 is 92.6 µM (active).
For the compound `CC(=O)c1cc(C(C)(C)C)cc2c1CCC2(C)C`, the result was inactive.
As to `O=C(CCl)CCl`, the AC50 is 62.7 µM (active).
For the compound `CCC[CH2][Sn]([CH2]CCC)([CH2]CCC)[O]C(=O)c1ccccc1`, the AC50 is 1.28 µM (active).
Regarding `CC(C)C1CCC(Cc2ccc(Cl)cc2)C1(O)Cn1cncn1` (stereo unspecified), the AC50 was 19.9 µM (active).
Regarding `CCSC(C)CC1CC(=O)C(C(CC)=NOC/C=C/Cl)=C(O)C1` (stereo unspecified), the compound was classed as inactive.
Regarding `COc1ccc(C=O)cc1`, the result was inactive.
Regarding `COc1ccc(C(O)(c2cncnc2)C2CC2)cc1` (stereo unspecified), the AC50 is 67.6 µM (active).
On to `O=C(c1ccccc1)C(Cl)Cl`, for which the AC50 is 22.6 µM (active).
`O=C1C2(Cl)C3(Cl)C4(Cl)C(Cl)(Cl)C5(Cl)C3(Cl)C1(Cl)C5(Cl)C24Cl` (stereo unspecified): the AC50 is 10.4 µM (active) and 7.76 µM (active) and 8.91 µM (active).
With `CC(C)(OO)c1ccccc1`, the half-maximal activity concentration (AC50) is 14.7 µM (active).
`Cl/C=C\C[N+]12CN3CN(CN(C3)C1)C2`: the half-maximal activity concentration (AC50) is 50 µM (active).
Take `CCOC(=O)/C=C(C)/C=C/C[C@@H](C)CCCC(C)C`: the half-maximal activity concentration (AC50) was 87.8 µM (active).
`CC(=[OH+])/C=C(/C)[O-].CC(=[OH+])/C=C(/C)[O-].CC(=[OH+])/C=C(/C)[O-].[Fe]`: the compound was classed as inactive.
Regarding `CC12CC1(C)C(=O)N(c1cc(Cl)cc(Cl)c1)C2=O` (stereo unspecified), the result was inactive.
For `N#Cc1ccccn1`, the call was inactive.
On the same count and under the same terms, the result for `ClC(Cl)=C(Cl)C(Cl)=C(Cl)Cl` reads “inactive”.
Consider `CC1(C)CCC(Cc2ccc(Cl)cc2)C1(O)Cn1cncn1` (stereo unspecified), for which the AC50 was 74.5 µM (active).
Take `CC(C)(C)CC(C)(C)c1ccc(O)cc1`: the AC50 is 21.2 µM (active) and 21.4 µM (active) and 21.5 µM (active).
With `[O-][Cl+2]([O-])O`, the outcome was inactive.
As to `C=CC(=O)N(C)C`, the AC50 is 50 µM (active).
Turning to `CCCCCCCCc1ccc(O)cc1`, the concentration at half-maximal activity (AC50) was 24.4 µM (active).
In the case of `COP(=S)(OC)Oc1ccc(S(=O)(=O)N(C)C)cc1`, the compound was classed as inactive.
